Measured values: PubChem BioAssay AID1159580 (chemical genetic matrix, 2015)
In all, about 5,500 compounds went through this assay and about 2,000 (36%) were called active. Roughly 18% stayed inconclusive and do not appear here. Rule as the data show it: active = normalized growth mostly below about 0.91 (no sharp cut-off); inconclusive = no clear call, values can overlap the other calls; inactive = mostly above about 0.92. This is one part of the list.

Assay: chemical genetic growth profiling, strain panel (AID 1159580);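 also: tested at 20 µM; growth read once vehicle control cultures reached saturation at 30 °C; 1 = growth at the plate median or of vehicle wells; lower values mean less growth of the strain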
Conditions: growth OD
[1] = S. cerevisiae deletion strains, locus YDL101C, strain DUN1, active compounds read low
[2] = S. cerevisiae deletion strains, locus YHR030C, strain SLT2, active compounds read low
[3] = S. cerevisiae deletion strains, locus YAL013W, strain DEP1, active compounds read low
[4] = S. cerevisiae deletion strains, locus YBR229C, strain ROT2, active compounds read low
[5] = S. cerevisiae deletion strains, locus YDL134C, strain PPH21, active compounds read low
[6] = S. cerevisiae deletion strains, locus YDR150W, strain NUM1, active compounds read low
[7] = S. cerevisiae deletion strains, locus YEL061C, strain CIN8, active compounds read low
[8] = S. cerevisiae deletion strains, locus YGR078C, strain PAC10, active compounds read low
[9] = S. cerevisiae deletion strains, locus YHR087W, strain rtc3, active compounds read low
[10] = S. cerevisiae deletion strains, locus YJR043C, strain POL32, active compounds read low
[11] = S. cerevisiae deletion strains, locus YJR075W, strain HOC1, active compounds read low
[12] = S. cerevisiae deletion strains, locus YKL190W, strain CNB1, active compounds read low
[13] = S. cerevisiae deletion strains, locus YLR039C, strain RIC1, active compounds read low
[14] = S. cerevisiae deletion strains, locus YLR058C, strain SHM2 (second series), active compounds read low
[15] = S. cerevisiae deletion strains, locus YLR085C, strain ARP6, active compounds read low
[16] = S. cerevisiae deletion strains, locus YLR262C, strain YPT6, active compounds read low
[17] = S. cerevisiae deletion strains, locus YML094W, strain GIM5, active compounds read low
[18] = S. cerevisiae deletion strains, locus YMR219W, strain ESC1, active compounds read low
[19] = S. cerevisiae deletion strains, locus YMR263W, strain SAP30, active compounds read low
[20] = S. cerevisiae deletion strains, locus YNL153C, strain GIM3, active compounds read low
[21] = S. cerevisiae deletion strains, locus YNL298W, strain CLA4 (second series), active compounds read low
[22] = S. cerevisiae deletion strains, locus YNL322C, strain KRE1, active compounds read low
[23] = S. cerevisiae deletion strains, locus YNR030W, strain Alg12, active compounds read low
[24] = S. cerevisiae deletion strains, locus YPL055C, strain LGE1, active compounds read low
[25] = S. cerevisiae deletion strains, locus YPL241C, strain CIN2, active compounds read low
[26] = S. cerevisiae deletion strains, locus YPR135W, strain CTF4, active compounds read low

Measured: normalized growth

Cc1c(C(=O)NCCNc2ccc(C(F)(F)F)cc2[N+](=O)[O-])cnn1-c1ccc(F)cc1
inactive: S. cerevisiae deletion strains, locus YAR019C, strain CDC15, active compounds read low 0.981 | S. cerevisiae deletion strains, locus YBL105C, strain PKC1, active compounds read low 0.971 | S. cerevisiae deletion strains, locus YBR135W, strain CKS1, active compounds read low 0.974 | S. cerevisiae deletion strains, locus YBR136W, strain MEC1, active compounds read low 0.978 | S. cerevisiae deletion strains, locus YBR160W, strain CDC28, active compounds read low 0.979 | S. cerevisiae deletion strains, locus YDL017W, strain CDC7, active compounds read low 0.982 | S. cerevisiae deletion strains, locus YDL028C, strain MPS1, active compounds read low 0.989 | [1] 0.988 | S. cerevisiae deletion strains, locus YDL108W, strain KIN28, active compounds read low 0.982 | S. cerevisiae deletion strains, locus YDL132W, strain cdc53, active compounds read low 0.978 | S. cerevisiae deletion strains, locus YDL214C, strain PRR2, active compounds read low 0.958 | S. cerevisiae deletion strains, locus YDR052C, strain DBF4, active compounds read low 0.985 | S. cerevisiae deletion strains, locus YDR054C, strain cdc34, active compounds read low 0.956 | S. cerevisiae deletion strains, locus YDR226W, strain ADK1, active compounds read low 0.982 | S. cerevisiae deletion strains, locus YDR477W, strain SNF1, active compounds read low 0.968 | S. cerevisiae deletion strains, locus YER123W, strain YCK3, active compounds read low 0.966 | S. cerevisiae deletion strains, locus YER133W, strain GLC7, active compounds read low 0.982 | S. cerevisiae deletion strains, locus YFL009W, strain cdc4, active compounds read low 0.98 | S. cerevisiae deletion strains, locus YFL029C, strain CAK1, active compounds read low 0.977 | S. cerevisiae deletion strains, locus YFR003C, strain YPI1, active compounds read low 0.984 | S. cerevisiae deletion strains, locus YFR019W, strain FAB1, active compounds read low 0.973 | S. cerevisiae deletion strains, locus YFR028C, strain CDC14, active compounds read low 0.978 | S. cerevisiae deletion strains, locus YGR040W, strain KSS1, active compounds read low 0.958 | S. cerevisiae deletion strains, locus YGR052W, strain FMP48, active compounds read low 1.06 | S. cerevisiae deletion strains, locus YGR092W, strain DBF2, active compounds read low 0.935 | [2] 0.97 | S. cerevisiae deletion strains, locus YHR079C, strain IRE1, active compounds read low 0.954 | S. cerevisiae deletion strains, locus YHR082C, strain KSP1, active compounds read low 1.01 | S. cerevisiae deletion strains, locus YHR205W, strain SCH9, active compounds read low 0.962 | S. cerevisiae deletion strains, locus YIL147C, strain SLN1, active compounds read low 0.986 | S. cerevisiae deletion strains, locus YJL095W, strain BCK1, active compounds read low 0.978 | S. cerevisiae deletion strains, locus YJL128C, strain PBS2, active compounds read low 0.946 | S. cerevisiae deletion strains, locus YJL157C, strain FAR1, active compounds read low 0.943 | S. cerevisiae deletion strains, locus YJR016C, strain ILV3, active compounds read low 0.984 | S. cerevisiae deletion strains, locus YJR066W, strain TOR1 (second series), active compounds read low 0.933 | S. cerevisiae deletion strains, locus YJR066W, strain TOR1, active compounds read low 0.999 | S. cerevisiae deletion strains, locus YKL048C, strain ELM1, active compounds read low 0.949 | S. cerevisiae deletion strains, locus YKL067W, strain YNK1, active compounds read low 0.97 | S. cerevisiae deletion strains, locus YKL101W, strain HSL1, active compounds read low 0.947 | S. cerevisiae deletion strains, locus YKL193C, strain SDS22, active compounds read low 0.983 | S. cerevisiae deletion strains, locus YKL203C, strain TOR2, active compounds read low 1.01 | S. cerevisiae deletion strains, locus YLR113W, strain HOG1, active compounds read low 0.904 | S. cerevisiae deletion strains, locus YLR133W, strain CKI1, active compounds read low 0.941 | S. cerevisiae deletion strains, locus YLR403W, strain SFP1, active compounds read low 0.937 | S. cerevisiae deletion strains, locus YML070W, strain DAK1, active compounds read low 0.94 | S. cerevisiae deletion strains, locus YMR001C, strain CDC5, active compounds read low 0.985 | S. cerevisiae deletion strains, locus YMR205C, strain PFK2 (second series), active compounds read low 0.978 | S. cerevisiae deletion strains, locus YMR277W, strain FCP1, active compounds read low 0.991 | S. cerevisiae deletion strains, locus YNL006W, strain LST8, active compounds read low 1 | S. cerevisiae deletion strains, locus YNL020C, strain ARK1, active compounds read low 0.941 | S. cerevisiae deletion strains, locus YNL161W, strain CBK1, active compounds read low 0.975 | S. cerevisiae deletion strains, locus YNL183C, strain NPR1, active compounds read low 0.986 | S. cerevisiae deletion strains, locus YNL207W, strain RIO2, active compounds read low 0.973 | S. cerevisiae deletion strains, locus YNL222W, strain SSU72, active compounds read low 0.974 | S. cerevisiae deletion strains, locus YNL307C, strain MCK1 (second series), active compounds read low 0.939 | S. cerevisiae deletion strains, locus YOL078W, strain AVO1, active compounds read low 0.986 | S. cerevisiae deletion strains, locus YOL136C, strain PFK27, active compounds read low 0.938 | S. cerevisiae deletion strains, locus YOR061W, strain CKA2, active compounds read low 0.99 | S. cerevisiae deletion strains, locus YOR119C, strain RIO1, active compounds read low 1.01 | S. cerevisiae deletion strains, locus YOR231W, strain MKK1, active compounds read low 0.912 | S. cerevisiae deletion strains, locus YOR329C, strain SCD5, active compounds read low 0.984 | S. cerevisiae deletion strains, locus YPL031C, strain PHO85, active compounds read low 0.96 | S. cerevisiae deletion strains, locus YPL153C, strain RAD53, active compounds read low 0.954 | S. cerevisiae deletion strains, locus YPL204W, strain HRR25, active compounds read low 0.943 | S. cerevisiae deletion strains, locus YPL209C, strain IPL1, active compounds read low 0.979 | S. cerevisiae deletion strains, locus YPL256C, strain CLN2, active compounds read low 0.908 | S. cerevisiae deletion strains, locus YPR025C, strain CCL1, active compounds read low 0.979 | S. cerevisiae deletion strains, locus YPR106W, strain ISR1, active compounds read low 0.965 | S. cerevisiae deletion strains, locus YPR111W, strain DBF20, active compounds read low 0.962 | S. cerevisiae deletion strains, strain NNK1, active compounds read low 0.971 | S. cerevisiae deletion strains, strain TSCII, active compounds read low 0.982

O=[N+]([O-])c1cc(C(F)(F)F)ccc1NCCCn1ccnc1
inactive: [3] 1.01 | [4] 1.01 | [1] 1.06 | [5] 0.976 | [6] 1.04 | [7] 0.988 | [8] 1.03 | [2] 1.1 | [9] 0.965 | [10] 1.04 | [11] 1.04 | [12] 0.994 | [13] 1.08 | [14] 1 | [15] 1.03 | [16] 1 | [17] 1.01 | [18] 0.991 | [19] 1.03 | [20] 1.04 | [21] 1.01 | [22] 0.98 | [23] 1.01 | [24] 0.991 | [25] 1.03 | [26] 1.07

Cc1cc(C)c(C(=O)NCCNc2ccc(C(F)(F)F)cc2[N+](=O)[O-])c(C)c1
inactive: [3] 0.97 | [4] 0.951 | S. cerevisiae deletion strains, locus YCL061C, strain MRC1, active compounds read low 0.966 | [1] 0.98 | [5] 0.971 | [6] 0.9 | [8] 0.953 | S. cerevisiae deletion strains, locus YGR229C, strain SMI1, active compounds read low 1 | S. cerevisiae deletion strains, locus YJL187C, strain SWE1, active compounds read low 0.978 | [10] 0.968 | [11] 0.895 | [14] 0.996 | [18] 0.98 | [19] 0.96 | S. cerevisiae deletion strains, locus YNL128W, strain TEP1, active compounds read low 0.957 | [20] 0.964 | [22] 0.986 | S. cerevisiae strains, strain wild type, active compounds read low 0.916
active: [7] 0.862 | [2] 0.259 | [9] 0.89 | [12] 0.794 | [13] 0.473 | [15] 0.331 | [16] 0.58 | [17] 0.817 | [21] 0.785 | [23] 0.652 | [24] 0.687 | [25] 0.846 | [26] 0.55
